# Test results: PubChem BioAssay
# Calls of active or inactive are those of the source. Unless noted, no rule for the calls is given here.
# Legend:
# [1] = HepG2 liver cancer cell viability effects, profiling panel, resazurin fluorescence, 24 h, PK04 Diversity Set (AID 1172); conditions: higher = more signal; also: test concentration not given here
# [2] = basal S. cerevisiae growth modulation, no modifier, primary screen, OD600, strain BY4716, 24 h, basal condition (AID 1173); conditions: OD600, 24 h; higher = more signal, called active from +8 up or from −8 down unless noted
# [3] = MM1S myeloma cell viability, profiling panel, resazurin fluorescence, basal, 24 h, PK04 Diversity Set (AID 1174); conditions: higher = more signal, called active from +8 up or from −8 down unless noted;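 also: MM1S multiple myeloma cell line; test concentration not given here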
# [4] = molecular target: Dihydroorotate dehydrogenase (quinone), mitochondrial (Plasmodium falciparum (isolate 3D7)) (UniProt Q08210); assay: PfDHODH enzyme inhibitors, primary screen, biochemical, C-terminal His tag, absorbance 600 nm (AID 1175); conditions: DCIP absorbance 600 nm; higher = more signal, called active from +8 up or from −8 down unless noted;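 also: recombinant parasite enzyme with a five histidine tag at its C terminus; test concentration not given here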
# Chain of Dihydroorotate dehydrogenase (quinone), mitochondrial (Plasmodium falciparum (isolate 3D7)) (Q08210 whole entry, looked up): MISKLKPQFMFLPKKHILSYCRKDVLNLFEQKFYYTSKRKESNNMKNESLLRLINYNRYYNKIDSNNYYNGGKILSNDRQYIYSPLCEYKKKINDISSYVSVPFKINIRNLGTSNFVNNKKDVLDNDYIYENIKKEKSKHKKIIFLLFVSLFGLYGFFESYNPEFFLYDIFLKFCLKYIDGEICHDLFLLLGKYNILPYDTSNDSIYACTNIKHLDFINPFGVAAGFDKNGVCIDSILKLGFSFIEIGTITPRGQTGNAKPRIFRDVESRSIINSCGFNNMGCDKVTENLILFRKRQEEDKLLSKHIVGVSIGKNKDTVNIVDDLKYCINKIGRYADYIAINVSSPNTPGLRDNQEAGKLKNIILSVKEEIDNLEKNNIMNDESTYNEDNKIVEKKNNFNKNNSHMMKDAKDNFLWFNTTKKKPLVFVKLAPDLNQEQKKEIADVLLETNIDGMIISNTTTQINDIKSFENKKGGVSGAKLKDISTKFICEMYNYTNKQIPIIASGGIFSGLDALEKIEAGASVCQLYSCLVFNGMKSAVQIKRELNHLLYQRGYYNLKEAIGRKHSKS
# [5] = P. aeruginosa biofilm formation inhibitors, primary screen, strain PAO1, LB-PBS medium, absorbance 600 nm (AID 1176); also: test concentration not given here; conditions: P. aeruginosa PAO1 growth/biofilm, A600, 12 h; higher = more signal
# [6] = S. cerevisiae RM11-1a growth modifiers, primary screen, strain RM11-1a, OD600, basal, 24 h (AID 1177); conditions: OD600, 24 h; higher = more signal, called active from +8 up or from −8 down unless noted;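 also: cultures grown under basal conditions with no added stressor; test concentration not given here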
# [7] = E. coli acrAB mutant growth effects, primary screen, E. coli filamentation inducers, strain DRC39, OD650, 24 h (AID 1178); conditions: higher = more signal, called active from +8 up or from −8 down unless noted;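 also: growth measured as culture turbidity by optical density at 650 nm; test concentration not given here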
# [8] = E. coli acrAB mutant growth effects, primary screen, E. coli filamentation inducers, strain DRC39, OD650, 48 h (AID 1179);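 also: screen aims at cell division blockers that make cells filament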; conditions: E. coli DRC39 delta-acrAB growth, higher = more signal, called active from +8 up or from −8 down unless noted
# [9] = RPMI8226 myeloma cell viability, profiling panel, resazurin fluorescence, basal, 24 h, PK04 Diversity Set (AID 1180); conditions: higher = more signal; RPMI8226 viability, resazurin fluorescence, 24 h unless noted;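 also: RPMI8826 multiple myeloma cell line at 5000 cells per well; test concentration not given here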
# [10] = molecular target: E3 ubiquitin-protein ligase XIAP (Homo sapiens) (UniProt P98170); assay: XIAP binders, primary screen, biophysical, small-molecule microarray, fluorescence 635 nm (AID 1181); conditions: small-molecule microarray binding, higher = more signal;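 also: score merges 667 nm emission and signal to noise over triplicate slides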
# Chain of E3 ubiquitin-protein ligase XIAP (Homo sapiens) (P98170 whole entry, looked up): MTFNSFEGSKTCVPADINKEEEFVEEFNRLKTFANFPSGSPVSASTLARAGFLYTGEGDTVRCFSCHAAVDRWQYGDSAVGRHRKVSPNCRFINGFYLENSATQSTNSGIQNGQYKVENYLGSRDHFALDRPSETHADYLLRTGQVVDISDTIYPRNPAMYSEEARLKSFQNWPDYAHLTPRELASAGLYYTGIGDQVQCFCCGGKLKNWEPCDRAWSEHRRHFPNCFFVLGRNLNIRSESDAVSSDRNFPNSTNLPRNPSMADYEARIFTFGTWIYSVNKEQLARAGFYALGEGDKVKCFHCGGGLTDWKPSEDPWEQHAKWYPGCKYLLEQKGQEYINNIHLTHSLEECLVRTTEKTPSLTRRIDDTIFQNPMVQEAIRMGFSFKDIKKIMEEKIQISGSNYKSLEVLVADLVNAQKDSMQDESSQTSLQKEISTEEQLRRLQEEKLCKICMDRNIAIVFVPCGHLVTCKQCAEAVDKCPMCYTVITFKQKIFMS
Structure (SMILES),z-score [1],z-score [2],z-score [3],composite z-score [4],z-score [5],z-score [6],z-score [7],z-score [8],z-score [9],composite z-score [10]
C[C@@H]1Cc2c(cnc3c2CN(C)CC3)CO1,0.507,-0.583 (inactive),0.335 (inactive),-0.7 (inactive),0.0008 (inactive),-0.498 (inactive),-0.151 (inactive),0.0072 (inactive),0.992,0.276
COC(=O)C1(C)C=C2C(=C(C)C(=O)C2C)CN1 (stereo not given),-1.13,2.09 (inactive),-2.31 (inactive),-0.809 (inactive),1.53 (inactive),1.17 (inactive),-0.608 (inactive),-1.64 (inactive),-1.24,0.226
CN1CCC(c2ccc(CO)cc2)=CC1C1CC1 (stereo not given),-0.777,0.574 (inactive),-0.55 (inactive),-0.54 (inactive),-0.247 (inactive),-0.123 (inactive),0.501 (inactive),0.389 (inactive),-0.869,0.284
COC(=O)[C@H]1[C@@H](O)[C@@]2(O)c3c(OC)cc(OC)cc3O[C@@]2(c2ccc(OC)cc2)[C@@H]1c1ccccc1,-2.12,-0.795 (inactive),-3.65 (inactive),-0.447 (inactive),0.511 (inactive),0.452 (inactive),0.945 (inactive),0.669 (inactive),-4.1,-0.245
CN1CCc2nc(CO)c(CO)cc2C1,0.328,1.31 (inactive),0.692 (inactive),0.693 (inactive),-0.188 (inactive),1.18 (inactive),0.0008 (inactive),-0.019 (inactive),1.42,-0.144
CCCc1cc2c(n1Cc1ccc(C)cc1)C(C)C1CN(C(=O)c3ccccc3)C(C)(C(=O)OC)C21 (stereo not given),-0.492,-0.283 (inactive),-1.04 (inactive),-1.07 (inactive),0.355 (inactive),-0.654 (inactive),0.103 (inactive),0.357 (inactive),-1.11,0.174
CCCc1cc2c(n1CCO)C(C)C1CN(C(=O)c3ccccc3)C(C)(C(=O)OC)C21 (stereo not given),-1.6,0.262 (inactive),-1.68 (inactive),-0.349 (inactive),-0.0703 (inactive),0.168 (inactive),-0.681 (inactive),-0.127 (inactive),-1.85,0.612
OCc1ccc(C2=CC(C3CC3)N(Cc3sc4ccccc4c3Cl)CC2)cc1 (stereo not given),-0.0351,-4.2 (inactive),-1.43 (inactive),-1.3 (inactive),-0.411 (inactive),1.76 (inactive),-1.71 (inactive),-1.33 (inactive),-1.37,0.539
